This is a sample that favours compounds with a hit; in the whole collection about 8% have one here.
SW480 rerep: inducers of DNA re-replication in SW480 colon cancer cells. Potency, µM (doses to about 46.1 µM), most hits filed as activators. SW480 DNA re-replication, Hoechst DNA content imaging, 48 h. 340,000 tested, 1.8% active; further: nearly all actives have a fitted effect of over 55% in size
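Treated cells incubate 48 hr (37 C, 5% CO2), are stained 40 min with Hoechst, and nuclear fluorescence is enumerated; a rise in nuclei with high DNA signal marks re-replication.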
KB-V1 MDR tox: KB-V1 MDR subline cytotoxicity; KB-V1 MDR cells viability, CellTiter-Glo, 72 h; Potency, µM (top dose mostly 46.1 µM), usual class: cytotoxic; 400,000 tested, 3.4% active; AID 1347076; further: nearly all actives have a fitted effect of over 60% in size
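Cytotoxicity via CellTiter-Glo luminescence after 72 h compound exposure at 37 degrees C. Cells: drug-selected KB-V1 line, DMEM phenol-red free plus 10% FBS. Compounds tested at multiple concentrations; normalized data fitted to concentration-effect curves.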
HT1080NT lethal: kills 2HG-producing HT-1080-NT fibrosarcoma cells | HT-1080-NT fibrosarcoma viability, CellTiter-Glo ATP luminescence, 48 h | Potency, µM (highest dose often 46.1 µM), usual class: cytotoxic | 360,000 tested, 1.6% active | AID 686970;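 further: NT is the 2HG producing partner of a matched IDH1 knockdown line; nearly all actives have a fitted effect of over 55% in size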
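Read-out is CellTiter-Glo luminescence after 10 minutes at room temperature, following 48 hours' compound treatment of HT-1080-NT cells (750 cells/well, RPMI, 5% FBS, 37 degrees C).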
MCF10A rerep: induces DNA re-replication in MCF 10a normal breast cells; MCF 10A DNA re-replication, Hoechst nuclear intensity, 48 h; Potency, µM (titrated, usually from 46.1 µM), hits mostly activators; 350,000 tested, 2.9% active; AID 624296; further: nearly all actives have a fitted effect of over 50% in size
HT1080 IDH1KD tx: HT-1080 IDH1 knockdown cell toxicity (counter line) | Potency, µM (series often up to 46.1 µM), usual class: cytotoxic | 360,000 tested, 2% active | HT-1080 IDH1 knockdown viability, ATP luminescence, 48 h | AID 686971
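% activity derives from luminescence (CellTiter-Glo), normalised to DMSO and no-cell wells. HT-1080-IDH1KD cells, 750/well, had 48 h compound exposure at 37 °C.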
KB-3-1 tox: KB-3-1 parental cell cytotoxicity. 400,000 tested, 1.4% active. Potency, µM (titrated, usually from 46.1 µM), hits mostly cytotoxic. AID 1347075. KB-3-1 viability, CellTiter-Glo ATP luminescence, 72 h; further: nearly all actives have a fitted effect of over 60% in size
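72 h, 37 °C compound treatment of KB-3-1 parental cells; CellTiter-Glo added, 10 min, luminescence read. Data corrected against DMSO-only plates and normalized before curve fitting.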
Of the large screens only hits and unclear results are named; the others gave an inactive call. The call rests on the fitted dose curve; in most records, active means well fitted curve in the direction sought with a large enough effect; inconclusive means small, poorly fitted or top-dose-only effect, or another doubt; inactive means no such curve, though single readings can be large; an effect the other way counts as inactive or inconclusive.

O=C(COC(=O)/C=C/c1cccs1)Nc1nc(-c2ccccc2)cs1	SW480 rerep inconclusive
COc1ccc2cc(-c3csc(-c4cccnc4)n3)ccc2c1	MCF10A rerep 14.6µM
O=C(COC(=O)C1CC(O)CN1S(=O)(=O)c1ccc(Cl)cc1)c1ccccc1 (centres undefined)	none
Cc1nn(-c2ccccc2)c(C)c1-c1cc(C(=O)N/N=C/c2ccc(O)cc2)[nH]n1	HT1080NT lethal inconclusive, MCF10A rerep 18.4µM, HT1080 IDH1KD tx inconclusive, KB-3-1 tox inconclusive
O=C(CCN1C(=O)NC2(CCCC2)C1=O)Nc1ccc(Sc2ccc(Br)cc2)cc1	none (no result: SW480 rerep, MCF10A rerep)
O=C(Nc1ccc(Br)cc1)c1cccc(S(=O)(=O)Nc2cnc3ccccc3c2)c1	HT1080NT lethal inconclusive, MCF10A rerep inconclusive, HT1080 IDH1KD tx inconclusive
Cn1nc(CC(=O)Nc2ccc3c(c2)CCC3)c2ccccc2c1=O	HT1080 IDH1KD tx 2.9µM
COc1ccc(/C=C/C(=O)N2CCCc3ccccc32)cc1	SW480 rerep inconclusive, KB-V1 MDR tox 13µM, MCF10A rerep inconclusive
C=CCN1C=C2C(=O)C(C)(OC(=O)C3CCCC3)C(=O)C=C2C=C1c1ccsc1 (centres undefined)	none
Nc1nc(=S)c2ncn(C3CCCCC3)c2[nH]1	HT1080NT lethal inconclusive
Cc1ccc(CCNC(=O)C2CCCN(C(=O)N(C)C)C2)cc1 (centres undefined)	KB-V1 MDR tox inconclusive
COc1ccc(N/N=C(/C(C)=O)N2CCCc3ccccc32)cc1	KB-3-1 tox 20.6µM
COc1ccc2cc(C(=O)C3CCCN(Cc4cnc(C)s4)C3)ccc2c1 (centres undefined)	SW480 rerep inconclusive, KB-V1 MDR tox 9.2µM, HT1080NT lethal inconclusive, KB-3-1 tox inconclusive
O=c1[nH]c(-c2cccnc2)nc2sc(-c3ccccc3)cc12	SW480 rerep 3.66µM, KB-V1 MDR tox 2.91µM, HT1080NT lethal inconclusive, MCF10A rerep 1.3µM, HT1080 IDH1KD tx 4.61µM, KB-3-1 tox inconclusive
CN(C)S(=O)(=O)N1CCC(CO)(Cc2cccc(C(F)(F)F)c2)CC1	KB-V1 MDR tox inconclusive
CC1Cc2ccccc2N1CC(=O)Nc1ccc(N2CCOCC2)cc1 (centres undefined)	none
COc1ccc(-c2cc3nc(C)cc(N4CCN(C(=O)c5ccco5)CC4)n3n2)cc1	none (no result: SW480 rerep, MCF10A rerep)
CCC(C)(C)NC(=O)C(c1ccccc1)N(Cc1cccnc1)C(=O)c1csnn1 (centres undefined)	KB-V1 MDR tox 13µM, MCF10A rerep inconclusive
COc1ccc(N(CC(=O)NCCSCc2c(F)cccc2Cl)S(C)(=O)=O)cc1OC	KB-V1 MDR tox 8.2µM
O=S(=O)(Nc1cc(Sc2cccc3cccnc23)c(O)c2ccccc12)c1ccc(F)cc1	SW480 rerep 0.731µM, KB-V1 MDR tox inconclusive, HT1080NT lethal 23.1µM, MCF10A rerep 10.3µM, HT1080 IDH1KD tx 20.6µM, KB-3-1 tox 3.26µM
Cc1ccc(S(=O)(=O)Nc2nc3c(s2)C(=O)CC(C)(C)C3)cc1	SW480 rerep inconclusive
CC(=O)Nc1ccc(S(=O)(=O)NC(CSc2ccc(C(=O)O)cc2[N+](=O)[O-])C(=O)O)cc1 (centres undefined)	KB-V1 MDR tox inconclusive
O=C(/C=C/c1cccs1)Nc1nc(-c2ccccc2)cs1	KB-V1 MDR tox 15µM, HT1080NT lethal inconclusive, HT1080 IDH1KD tx inconclusive, KB-3-1 tox inconclusive
CCOC(=O)N1CCN(C(=O)c2oc3ccc(S(=O)(=O)N(CC)CC)cc3c2C)CC1	none
O=C(c1cccc(S(=O)(=O)NCc2ccccc2)c1)N1CCN(c2ccccc2)CC1	SW480 rerep inconclusive, HT1080NT lethal inconclusive, MCF10A rerep 6.5µM, HT1080 IDH1KD tx inconclusive, KB-3-1 tox inconclusive
COc1ccc(-c2oc3ncn4nc(Cc5ccccc5)nc4c3c2-c2ccc(OC)cc2)cc1	KB-V1 MDR tox 3.66µM
CCOC(=O)C1NN=C(C(=O)c2ccccc2)C1c1ccccc1 (centres undefined)	KB-V1 MDR tox 21µM
Cc1ccc(OCC(=O)Nc2ccc(F)cc2)cc1C	none
CCn1cc(C(=O)NCc2ccc(Cl)cc2)c(=O)c2cc(S(=O)(=O)N3CCc4ccccc4C3)ccc21	none (no result: SW480 rerep, HT1080NT lethal, MCF10A rerep, HT1080 IDH1KD tx)
Cc1ccc(-c2noc(CCC(=O)Nc3cc(C)ccn3)n2)cc1	none
O=C(CSc1nc(NS(=O)(=O)c2ccccc2)cc(=O)[nH]1)Nc1ccc(Cl)cc1	KB-3-1 tox inconclusive
Nc1c(C(=O)NCC2CCCO2)c2nc3ccccc3nc2n1-c1ccccc1 (centres undefined)	SW480 rerep inconclusive, KB-V1 MDR tox inconclusive, HT1080NT lethal inconclusive, MCF10A rerep inconclusive, HT1080 IDH1KD tx inconclusive
COc1ccc(NC(=S)NNC(=O)c2ccccc2OC(F)F)cc1	SW480 rerep 0.58µM, HT1080NT lethal 3.5µM, MCF10A rerep inconclusive, HT1080 IDH1KD tx 3.5µM
Cc1ccc(C(C)C)c(OC/C(O)=C(\C#N)c2nc3ccccc3[nH]2)c1	SW480 rerep inconclusive, KB-V1 MDR tox inconclusive, HT1080NT lethal inconclusive, MCF10A rerep 16µM, HT1080 IDH1KD tx inconclusive
COc1c(C(=O)Nc2ccc(Cc3ccncc3)cc2)ccc2ccccc12	SW480 rerep inconclusive, KB-V1 MDR tox 2.91µM, MCF10A rerep 23.1µM, KB-3-1 tox 13µM
COc1ccc(CN(C)C(=O)/C=C/c2ccc(S(=O)(=O)N3CCCCCC3)cc2)cc1	KB-V1 MDR tox 3.3µM, MCF10A rerep inconclusive, KB-3-1 tox inconclusive
Cc1cccc(S(=O)(=O)Nc2ccc(-c3nc4ccc(C)cc4s3)cc2)c1	SW480 rerep inconclusive, MCF10A rerep 18µM
CC1(C(=O)Nc2ccc(Cl)c(Cl)c2)CCN1C(=O)CC1CCCC1 (centres undefined)	none (no result: SW480 rerep, MCF10A rerep)
CCN(CC)CCCNC(=O)c1sc2ncn(CC(=O)Nc3ccc(C)c(Cl)c3)c(=O)c2c1C	SW480 rerep 18µM
Cc1ccc(S(=O)(=O)NCC(=O)N(CC(=O)NCC2CCCO2)Cc2ccco2)cc1 (centres undefined)	none
COc1cc(OC)cc(C(=O)N[C@H](C(=O)OCc2cc(=O)oc3cc(C)ccc23)C(C)C)c1	KB-V1 MDR tox 3.7µM

Screening results as filed in PubChem.
